An excerpt weighted towards active compounds, which were near 11% of everything screened.
3T3 cytotox = Cytotoxic Profiling in NIH 3T3 Cell Line of Diverse Libraries Using Quantitative High-Throughput Screening; NIH 3T3 viability, CellTiter-Glo ATP luminescence, 48-72 h; Potency, µM (highest dose often 96.7 µM), without a hit: at the top dose activity change, negative = cytotoxicity, hits mostly inhibitors; actives 4.3% (n = 94,000); AID 1345082, 2018; note: nearly all actives have a fitted effect of over 55% in size
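First NIH 3T3 cells are plated at 400 cells/well; next compound is pinned in; then plates incubate 48 or 72 hr at 37 °C; finally CellTiter-Glo is added and luminescence read after 10 min.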
HEK293 tox = Cytotoxic Profiling in HEK 293 Cell Line of Diverse Libraries Using Quantitative High-Throughput Screening | actives 6.6% (n = 94,000) | Potency, µM (series often up to 115 µM), for the others: at the highest dose activity change, negative = cytotoxicity, hits mostly inhibitors | HEK 293 viability, ATP luminescence (CellTiter-Glo), 48-72 h | AID 1345083, 2018; note: nearly all actives have a fitted effect of over 60% in size
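Luminescence from cellular ATP, measured with CellTiter-Glo, indicates HEK 293 viability. Cells plated at 250 cells/well are treated with compound for 48 or 72 hr at 37 degree Celsius before reagent addition.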
hNpr1 antagonist = Natriuretic polypeptide receptor (hNpr1) antagonism - Primary qHTS. AID 1347048, 2019. Potency, µM (highest dose often 46.3 µM), without a hit: at the highest dose activity change, negative = inhibition, hits mostly inhibitors. HEK293 hNpr1 GloSensor cGMP, ANP-stimulated luminescence. Atrial natriuretic peptide receptor 1 (Homo sapiens), P16066. actives 1.6% (n = 76,000); calls by dose curve; note: nearly all actives have a fitted effect of over 60% in size
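HEK293 cells stably expressing human Npr1 and cGMP GloSensor pGS-40F, loaded 2 h with 2% GloSensor reagent, given compound 30 min at room temperature. Luminescence read before and 20 min after 0.1 nM hNppA.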
FLuc inh = Firefly luciferase inhibition profiling of diverse chemical library using quantitative high-throughput screening; Potency, µM (series often up to 115 µM), actives largely listed as inhibitors; AID 1347043, 2019; Luciferin 4-monooxygenase (Photinus pyralis), P08659; purified P. pyralis luciferase, luminescence, biochemical; actives 2.5% (n = 76,000); note: nearly all actives have a fitted effect of over 65% in size
Target sequence (P08659 whole entry, looked up): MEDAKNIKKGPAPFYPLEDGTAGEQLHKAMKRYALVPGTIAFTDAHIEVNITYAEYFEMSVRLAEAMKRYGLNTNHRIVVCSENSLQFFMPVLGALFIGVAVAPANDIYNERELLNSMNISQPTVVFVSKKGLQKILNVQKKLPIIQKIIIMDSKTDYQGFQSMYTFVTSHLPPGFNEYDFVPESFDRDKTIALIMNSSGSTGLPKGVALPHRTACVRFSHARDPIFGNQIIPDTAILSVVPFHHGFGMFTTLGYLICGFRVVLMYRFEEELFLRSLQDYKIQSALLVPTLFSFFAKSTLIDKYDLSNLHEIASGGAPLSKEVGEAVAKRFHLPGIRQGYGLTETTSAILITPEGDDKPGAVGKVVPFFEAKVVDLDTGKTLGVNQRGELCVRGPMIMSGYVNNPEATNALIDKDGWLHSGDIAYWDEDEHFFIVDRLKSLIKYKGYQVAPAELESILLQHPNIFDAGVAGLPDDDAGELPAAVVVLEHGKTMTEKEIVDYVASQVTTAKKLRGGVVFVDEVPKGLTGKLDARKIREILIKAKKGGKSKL
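Biochemical qHTS: compound (6-point titration) added to 10uM D-luciferin plus 10uM ATP in Tris acetate pH 7.5 buffer with Mg, Tween-20 and BSA, then purified enzyme at 10nM; light output imaged.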
* marks the source's active call; other numbers are inactive results; i = inactive; ? = inconclusive; / = not tested or not shown; ! = not confirmed by another sample; [ ] = remark or other dose. Unless noted, calls come from the whole dose curve; as a rule, active = well fitted curve in the direction sought with a large enough effect; inconclusive = small, poorly fitted or top-dose-only effect, or another doubt; inactive = no such curve, though single readings can be large; an effect the other way counts as inactive or inconclusive. % is set by controls: 0 for no effect and ±100 for the full control effect; potency is the fitted concentration of half-maximal effect.

SMILES	3T3 cytotox	HEK293 tox	hNpr1 antagonist	FLuc inh
O=[S+]([O-])(Nc1ccccc1)c1ccc2c(c1)OCCN(Cc1ccc(F)cc1)C2	50µM*	71µM*	?	i
Cc1cccc(-c2cccc(CN3CCC(NC(=O)c4ccccc4C)CC3)c2)c1	32µM*	40µM*	/	/
CCn1nc(C)c(-c2cc(C(=O)NCC3Cn4cccc4C(=O)N3C)no2)c1C (centres undefined)	-18%	-29%	-12%	i
CN(Cc1ccc(-n2cccn2)cc1)Cc1nc(Cc2cccc(F)c2)no1	-20%	?	2%	i
CCc1ccc(NC(=O)Cn2c(N(C)Cc3ccccc3)nc(C)cc2=O)cc1	?	35µM*	?	i
c1coc(-c2ccnc3nc(-c4cccs4)nn23)c1	35µM*	-14%	6%	i
Cn1ncc2c(C(=O)NCCc3ccc(F)cc3)cc(-c3ccc(Cl)cc3)nc21	-13%	?	/	/
Cc1noc(C)c1-c1cc2c(cc(C)n2C)c(NCCN(C)C)n1	?	?	-2%[70.6 µM]	i
Cc1nsc(NC(=O)N2CCC(C(C)O)CC2)n1 (centres undefined)	-4%	-4%	1%	?
Cc1ccc(C(=O)NCCn2ccn3nc(-c4ccc(F)cc4)cc3c2=O)cc1F	-29%	?	-21%	i
c1ccc(CN2Cc3[nH]cnc3C[C@H]2c2nc(-c3ccccc3)no2)cc1	?	71µM*	-17%[70.6 µM]	i
O=C(Nc1cnc(-c2ccc(F)cc2)nc1)c1ccco1	-15%	?	-20%	3.5µM*
COc1ccc(-c2noc([C@@H]3C[C@H](NC(=O)c4ccc(F)cc4)CN3C)n2)cc1	?	?	-7%[70.6 µM]	i
Cc1ccccc1CN1CCc2c(n(Cc3ccccc3)n(-c3ccccc3)c2=O)C1	89µM*	89µM*	-21%[70.6 µM]	i
O=C(C1CCCN(Cc2cccc(-c3cccs3)c2)C1)N1CCC(c2ccccc2)CC1 (centres undefined)	40µM*	45µM*	/	/
Cc1cccc(C2CCCN(C(=O)c3cn(CCc4ccccc4)nn3)C2)c1 (centres undefined)	?	40µM*	-4%	i
O=C(Nc1cccc(-c2nnc3n2CCCC3)c1)Nc1ccccc1F	-13%	-11%	-8%	i
Oc1ccc(CCC2CCCCN2Cc2nc(Cc3cccc(F)c3)no2)cc1 (centres undefined)	?	22µM*	-7%	i
COC(=O)N1CCc2nc(C(C)C)nc(-c3ccc(O)cc3)c2C1	-25%[138 µM]	-3%[172 µM]	-1%[70.6 µM]	i
COc1ccccc1-c1cc(-c2cccnc2)nc2c(C)noc12	?	-23%[172 µM]	2%[70.6 µM]	i
COc1cccc(-c2nc(-c3c(C)noc3C)cc3c2cc(C)n3CCN(C)C)c1	10µM*	45µM*	3%[70.6 µM]	i
CC(C)CNC(=O)CN1CN(c2ccccc2)C2(CCN(C(=O)NC3CCCCC3)CC2)C1=O	?	-13%	2%	i
COc1ccc(CN2CCNc3cnc(Oc4ccccc4)cc3C2)cc1O	?	63µM*	-4%[70.6 µM]	i
O=C(C1CCN(c2nccc(Nc3ccccc3Cl)n2)CC1)N1CCN(Cc2ccccc2)CC1	32µM*	?	/	/
Cc1ccc(F)cc1NC(=O)c1cc(-c2ccc[nH]2)n[nH]1	-29%	?	-7%	40µM*
SMILES	3T3 cytotox	HEK293 tox	hNpr1 antagonist	FLuc inh
CN1CCN(C(=O)c2nc3sccn3c2-c2ccccc2)CC1	-3%[138 µM]	i	/	/
CC(=O)Nc1cccc(-c2nc(-c3c(C)noc3C)cc3c2cc(C)n3CCN(C)C)c1	?	79µM*	7%[70.6 µM]	i
Cc1ccc(C2c3cc(OCc4nc(C(=O)NCC(C)C)co4)ccc3CCN2C(=O)C2CC2)cc1 (centres undefined)	?	40µM*	-1%	i
Cc1ccc(-n2c(C3CCN(C(=O)c4ccc(F)c(F)c4)CC3)n[nH]c2=O)cc1	10µM*	12%	2%	i
O=C1OCC2(CCN(Cc3c[nH]c4ccccc34)C2)N1Cc1ccccc1 (centres undefined)	89µM*	?	-22%[70.6 µM]	i
CC(C)NC(=O)C1CCCN1Cc1ccc(-c2cncnc2)cc1 (centres undefined)	-3%[138 µM]	5%[172 µM]	/	/
COc1cccc(C(=O)NCC2CCCN(Cc3ccccn3)C2)c1OC (centres undefined)	-17%	-10%	-3%	i
Cc1nn(CCC#N)c(C)c1[C@@H]1C=C[C@@H](NC(=O)Nc2ccccc2)C1	?	-3%[172 µM]	3%[70.6 µM]	?
O=C1CC(c2ccccc2)N(C(=O)CNC(=O)c2ccc3ncccc3c2)CCCCCCN1 (centres undefined)	-6%	-5%	0%	i
O=C(NCc1nc(-c2cccc(F)c2)c(-c2ccccn2)[nH]1)N1CCCC1	?	50µM*	5%	i
COC(=O)c1ccc(COC[C@@H]2CN(C(C)C)S(=O)(=O)[C@H]2c2ccccc2)cc1	?	40µM*	/	/
Cn1cc(-c2ccncc2)cc1C(=O)N1CCN(c2ccccc2Cl)CC1	-14%	-20%	-6%	i
O=C(NC1CCOC1)C1CCN(c2nccc(Nc3ccccc3F)n2)CC1 (centres undefined)	-21%	-20%	/	/
CC1=C[C@@H](CNC(=O)C2CCCCC2)[C@H](C(C)C)C[C@H]1Cc1nc2c(C)cccc2[nH]1	25µM*	?	-19%[70.6 µM]	i
C[S+](=O)([O-])Nc1cccc(-c2cc3c(ccn3Cc3cccnc3)c(C3=CCOCC3)n2)c1	?	?	-10%	i
CC(C)C[C@@H]1N[C@H](C(=O)NCc2cccs2)Cc2cn(CC3CC3)c3cccc1c23	71µM*	63µM*	-18%[70.6 µM]	i
COc1ccccc1-n1c(=O)c(C(=O)NCCc2ccc(F)cc2)nc2cccnc21	-22%	3%	/	/
COc1ccc(CN2Cc3cc(NC(=O)c4cc(OC)cc(OC)c4)ccc3OC(C)C2=O)cc1 (centres undefined)	?	20µM*	-2%	i
COc1cccc(S(=O)(=O)N2CCCN(S(=O)(=O)c3ccccc3)CCC(=O)NCC2)c1	-17%	i	-3%	i
CC(=O)Nc1cc(-c2ccncc2)nn1-c1ccccc1	?	-19%[172 µM]	/	/
Fc1ccc(-c2cc(CC3(NCc4ccc(OC(F)(F)F)cc4)COC3)no2)cc1	100µM*	79µM*	?	i
CCN(CCN(C)C)C(=O)c1ccc2c(c1)C(O)CCCCCN2CCOC (centres undefined)	-8%	?	6%	i
O=C(NCc1cccnc1)c1ccc2oc(-c3ccc(C(F)(F)F)cc3)nc2c1	?	11µM*	?	i
CCCN1CC(Oc2ccc(-c3noc(-c4cccnc4)n3)cc2)C1	?	?	-25%	i
Cc1ccc2nc(NC(=O)C3CC(=O)N(c4n[nH]c5ccccc45)C3)sc2c1 (centres undefined)	32µM*	40µM*	-1%	i

Assay outcomes: PubChem BioAssay, National Center for Advancing Translational Sciences (NCATS)
